Compounds with a hit are over-represented: about 1.1% of the library has one in this group of screens.
sEH inh – inhibitors of human soluble epoxide hydrolase; recombinant human sEH enzymatic activity assay; inhibition, % at 2 µM; 0.34% of 91,000 active; in the data active = inhibition above about 80%
Target sequence (P34913 whole entry, looked up): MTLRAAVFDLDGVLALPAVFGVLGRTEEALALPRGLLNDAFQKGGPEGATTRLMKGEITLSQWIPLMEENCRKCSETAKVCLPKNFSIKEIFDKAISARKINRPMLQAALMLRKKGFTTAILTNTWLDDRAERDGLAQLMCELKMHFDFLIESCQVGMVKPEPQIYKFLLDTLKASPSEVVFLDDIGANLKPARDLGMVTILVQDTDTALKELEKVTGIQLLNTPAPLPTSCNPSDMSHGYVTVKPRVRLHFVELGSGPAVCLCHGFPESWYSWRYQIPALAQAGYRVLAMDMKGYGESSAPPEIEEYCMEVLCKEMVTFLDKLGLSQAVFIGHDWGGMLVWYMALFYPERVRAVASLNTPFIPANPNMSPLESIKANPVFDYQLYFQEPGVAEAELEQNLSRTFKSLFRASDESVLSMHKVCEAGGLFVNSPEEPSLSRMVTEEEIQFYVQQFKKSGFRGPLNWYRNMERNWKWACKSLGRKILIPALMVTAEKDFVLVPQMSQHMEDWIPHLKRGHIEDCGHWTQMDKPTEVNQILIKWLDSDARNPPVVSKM
IL1B cytotox – toxic to HUVEC cells under IL-1B stimulation; HUVEC cell count loss, Hoechst imaging, IL-1B stimulated; cell count reduction, % at 2 µM; 0.41% of 94,000 active;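 active = cell count reduction more than 3 SD above the screen-wide mean, cut at about 70% in these data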;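 note: normalized per plate to untreated control cells as the no-loss baseline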
sEH act – soluble epoxide hydrolase (human) activation. purified human sEH enzymatic activity, activator screen. activation, % at 2 µM. 0.04% of 91,000 active; in the data active = activation above about 37%
IL1B NFkB pot – enhances IL-1B driven NFkB nuclear translocation. HUVEC IL-1B NFkB p65 nuclear translocation imaging. activation, % at 2 µM. 0.3% of 94,000 active. AID 819;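 active = activation above 40%, about the mean plus 3 SD, also judged a hit on visual image review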;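 note: percent activation is computed from the nuclear over cytoplasmic p65 intensity ratio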
NFkB transloc inh – blocks IL-1B driven NFkB nuclear translocation in HUVEC cells. inhibition, % at 2 µM. HUVEC IL-1B NFkB p65 nuclear translocation imaging. 0.43% of 94,000 active;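 active = inhibition above about 30% together with a positive call from visual inspection of the well image, limit read from the data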;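 note: nuclear over cytoplasmic p65 intensity ratio measured by imaging; 0% = IL-1B stimulated DMSO wells and 100% = unstimulated DMSO wells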
Active calls of the source: *; . = not tested or not shown.

SMILES | sEH inh | IL1B cytotox | sEH act | IL1B NFkB pot | NFkB transloc inh
O=C(COc1ccc(Cl)cc1)N1CCN(Cc2ccccc2)CC1 | . | -17 | . | 43* | -43
CC(C)NS(=O)(=O)c1ccc(OCC(=O)N2CCN(Cc3ccccc3)CC2)cc1 | -2 | -43 | 1 | 11 | -11
CCC(=NCCCn1ccnc1)c1c(O)n(Cc2ccccc2)c(=O)[nH]c1=O | -15 | -1 | 16 | -10 | 10
CCN(CC)CCN=Cc1c(O)n(CCC2=CCCCC2)c(=O)[nH]c1=O | 23 | 89* | -22 | -26 | 26
CC1CCC(C(=O)NC(C(=O)N2CCC3(CC2)OCCO3)C(C)C)CC1 (stereo unspecified) | -4 | -5 | 0 | 7 | -7
CCCCn1c(=O)c(C(=O)Nc2cnccn2)c(O)c2ccccc21 | 4 | -20 | -5 | 5 | -6
CC(C)CCn1c(=O)c(C(=O)Nc2ccccc2S(N)(=O)=O)c(O)c2ccccc21 | 8 | -9 | -9 | -39 | 39*
CCCNS(=O)(=O)c1ccc(OCC(=O)N2CCN(Cc3ccc4c(c3)OCO4)CC2)cc1 | -5 | -9 | 9 | -4 | 4
O=C(CNS(=O)(=O)c1ccc(Br)s1)N1CCC2(CC1)OCCO2 | 6 | 14 | -6 | 43* | -43
CCCNS(=O)(=O)c1ccc(OCC(=O)N2CCN(C)CC2)cc1 | -14 | 88* | 14 | 25 | -25
COc1ccc(CCNCc2ccccn2)cc1OC | 4 | -8 | -5 | -36 | 36*
CC(C)OCCCNC(=O)c1c(N)n(CC2CCCO2)c2nc3ccccc3nc12 (stereo unspecified) | -11 | 90* | 6 | -97 | 97*
Cc1nn(C)c(C)c1P(=S)(c1c(C)nn(C)c1C)N(C)C | -13 | 1 | 13 | 9 | -9
O=C(c1ccc(CNS(=O)(=O)c2ccccc2)cc1)N1CCC2(CC1)OCCO2 | . | -15 | . | -11 | 11
O=c1c2ccccc2nc(-c2ccco2)n1-c1cccnc1 | -14 | 84* | 13 | -4 | 4
CCC12C=CCN3CCC4(c5cc(Br)c(OC)cc5N(C)C4C(O)(C(=O)OC)C1OC(C)=O)C32 (stereo unspecified) | 12 | -20 | -10 | 40* | -40
CN1C(=O)c2ccccc2Sc2ccc(C(=O)N3CCC4(CC3)OCCO4)cc21 | 4 | -3 | -4 | 157* | -157
O=c1c2ccccc2nc(-c2ccco2)n1-c1ccccn1 | 2 | 3 | -3 | 4 | -4
CCOc1cc(/C=C2/C(=O)NC(=O)N(c3ccc(CC)cc3)C2=O)ccc1OC(=O)c1cccs1 | -4 | 4 | 2 | 3 | -3
COP(=O)(OC)C1(Nc2ccc(C)cc2)CCCCC1 | -10 | . | 10 | . | .
